From PubChem BioAssay (NCATS) come the findings set out here.

Structures are written as SMILES. Inconclusive results are not listed. Values without a mark were called inactive. Active and inactive are the calls of the source. Calls come from the whole dose curve; as a rule, active = well fitted curve in the direction sought with a large enough effect; inconclusive = small, poorly fitted or top-dose-only effect, or another doubt; inactive = no such curve, though single readings can be large; an effect the other way counts as inactive or inconclusive.

One test deals with C33A. The experiment in a line: Primary qHTS to identify gynecologic anti-cancer compounds using libraries of approved drugs and bioactive compounds (AID 1345084). Note: nearly all actives have a fitted effect of over 55% in size. Note: potency is the fitted concentration of half-maximal effect. The conditions noted are these: Gynecologic cancer cell panel viability, ATPlite luminescence, 48 h; series mostly up to 57.5 µM. The essentials:
(§1)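 In this quantitative HTS, cell killing is estimated from loss of ATP-dependent luciferase light. Cells see five compound concentrations over a 48 h exposure.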

The test system of a further test is CAOV3. Described as above. To be noted: Gynecologic cancer cell panel viability, ATPlite luminescence, 48 h; series mostly up to 57.5 µM. In outline: as §1
A further test concerns CASKI. The test is described as above. The conditions noted are these: Gynecologic cancer cell panel viability, ATPlite luminescence, 48 h; series mostly up to 57.5 µM. In outline:
as §1
In general terms: In ATP-based viability assays light output follows the ATP content of the culture.

In a further test the test system is Es-2. The test is described as above. To be noted: Gynecologic cancer cell panel viability, ATPlite luminescence, 48 h; series mostly up to 57.5 µM. The essentials: as §1
Another test concerns HeLa. The description is as above. To be noted: Gynecologic cancer cell panel viability, ATPlite luminescence, 48 h; series mostly up to 57.5 µM. The essentials:
as §1

In a further test the test system is Hek293T. The test is described as above. The conditions noted are these: Gynecologic cancer cell panel viability, ATPlite luminescence, 48 h, control line for the selectivity index; series mostly up to 57.5 µM. In outline:
as §1

Another test concerns JEG-3. The test is described as above. The conditions noted are these: Gynecologic cancer cell panel viability, ATPlite luminescence, 48 h; series mostly up to 57.5 µM. In outline:
as §1

The subject of a further test is Tov112D. The test is described as above. The conditions noted are these: Gynecologic cancer cell panel viability, ATPlite luminescence, 48 h; series mostly up to 57.5 µM. In outline: as §1
The nature of test [1]: qHTS assay to identify inhibitors of the type 1 interferon - major histocompatibility complex class I in skeletal muscle: Counter screen cell viability and HiBit confirmation (AID 1347412). Note: nearly all actives have a fitted effect of over 60% in size. To be noted: iHSKM muscle cells + IFN-b, HiBiT or CellTiter-Glo, 24 h, at 45.9 µM (top of the series). In outline:
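CRISPR HLA-B*08:01-HiBit immortalized human myoblasts (C25cl48) stimulated with 4 ng/ml IFN-beta and compounds (12-point 1:3, top 46 uM final) for 24 h at 37 C. Duplicate plates read by HiBit lytic luminescence or CellTiter Glo ATP.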
(Quantitative high-throughput screening tests each substance at several concentrations.)

In another test the test system is PA-1. The experiment in a line: Primary qHTS to identify gynecologic anti-cancer compounds using libraries of approved drugs and bioactive compounds (AID 1345084). Note: nearly all actives have a fitted effect of over 55% in size. Note: potency is the fitted concentration of half-maximal effect. To be noted: Gynecologic cancer cell panel viability, ATPlite luminescence, 48 h; series mostly up to 57.5 µM. In outline: as §1
The subject of another test is SKOV3. Described as above. To be noted: Gynecologic cancer cell panel viability, ATPlite luminescence, 48 h; series mostly up to 57.5 µM. The essentials: as §1
The next test deals with Tov-21-G. The test is described as above. The conditions noted are these: Gynecologic cancer cell panel viability, ATPlite luminescence, 48 h; series mostly up to 57.5 µM. The essentials: as §1
A further test deals with OV90. The description is as above. The conditions noted are these: Gynecologic cancer cell panel viability, ATPlite luminescence, 48 h; series mostly up to 57.5 µM. The essentials: as §1
% is set by controls: 0 for no effect and ±100 for the full control effect.

Turning to `C[C@H]1Oc2cc(cnc2N)-c2c(nn(C)c2C#N)CN(C)C(=O)c2ccc(F)cc21`, the Potency result in the test on C33A, with CAOV3, in the test with CASKI, with Es-2, in the test on HeLa and with Hek293T was “inactive” each time. The Potency result in the test with JEG-3 and in the test on Tov112D was “inactive” in each case. Besides, the activity change, negative = inhibition was -24.3% in test [1] (HiBiT) and -27.7% in [1] (Viability).
`COc1cc(OC)cc(C(=O)Nc2ccc(Cl)c(-c3nc4ccc(N(C)C)cc4[nH]3)c2)c1`: the Potency entry with C33A, in the test with CAOV3, with CASKI, in the test with Es-2, with HeLa and with JEG-3 was “inactive” in each case. Besides, the Potency entry in the test on PA-1, in the test with SKOV3, in the test on Tov-21-G and in the test on Tov112D was “inactive” in each case.
As for `Cc1cc(C(N)=O)ccc1-n1c(CCC(=O)O)ccc1-c1ccc(-n2ccnc2)cc1`, the Potency result in the test with C33A, in the test with CAOV3, in the test on CASKI, with Es-2, with HeLa and in the test with Hek293T was “inactive” throughout. Moreover, the Potency entry in the test on OV90, with PA-1, with Tov-21-G and in the test with Tov112D was “inactive” each time.
In the case of `CC1CC2OC3(OC2C(C)(C)O)C1C1(C)CCC24CC25CCC(O[C@@H]2OC[C@@H](O)[C@H](O)[C@H]2O)C(C)(C)C5CC=C4C1(C)C3O` (some centres undefined), the Potency result in the test with C33A, with CAOV3, in the test on CASKI, in the test on Es-2, in the test on HeLa and with Hek293T was “inactive” each time. In addition, the Potency entry with OV90, with PA-1, in the test on SKOV3, with Tov-21-G and with Tov112D was “inactive” each time.
For `Nc1ccccc1N`, the Potency in the test with C33A was 10 µM (active); with CAOV3, 5.62 µM (active); in the test on CASKI it was 7.94 µM (active); in the test on Es-2 it was 11.2 µM (active); in the test on HeLa, 12.6 µM (active); with Hek293T, 7.94 µM (active). The Potency with OV90 is 10 µM (active); with PA-1 it was 14.1 µM (active); with SKOV3, 12.6 µM (active); in the test on Tov-21-G, 12.6 µM (active).
As for `CN1CCN(C(=O)c2ccc3cc(CCNc4ncnc5ccc(C#N)cc45)ccc3c2)CC1`, the Potency result in the test on C33A, in the test with CAOV3, with CASKI, in the test with Es-2, in the test with HeLa and in the test with Hek293T was “inactive” in each case. In addition, the Potency result in the test with Tov-21-G and with Tov112D was “inactive” in each case. Moreover, the activity change, negative = inhibition in test [1] (Viability) was 5.79%.
In the case of `CS(=O)(=O)NCC1CCC(Nc2nc3c(s2)CCSc2ccccc2-3)CC1` (centres undefined), the Potency entry in the test with C33A, in the test with CAOV3, with CASKI, in the test on Es-2, in the test with HeLa and with Hek293T was “inactive” in each case. Also, the Potency entry in the test on JEG-3, with Tov-21-G and in the test on Tov112D was “inactive” in each case.
For `COc1cc(O)cc(/C=C/c2ccc(O[C@@H]3O[C@H](CO)[C@@H](O)[C@H](O)[C@H]3O)cc2)c1`, the Potency result with C33A, in the test with CAOV3, with CASKI, in the test on Es-2, with HeLa and with Hek293T was “inactive” throughout. Besides, the Potency entry with OV90, in the test on PA-1 and in the test on Tov112D was “inactive” each time.
`NC1(C(=O)NC(CCO)c2ccc(Cl)cc2)CCN(c2ncnc3[nH]ccc23)CC1` (centres undefined): the figures for the Potency in the test with C33A and in the test on Tov-21-G were 2.24 µM (active) and 1.26 µM (active), respectively. For the same molecule, the Potency entry in the test on CAOV3, in the test with CASKI, with Es-2, in the test with HeLa, with JEG-3 and in the test with PA-1 was “inactive” each time. Further, the Potency entry in the test on Tov112D was “inactive”.
Take `CCC(CC)C(=O)Nc1sc2c(c1C#N)CCC(C(C)(C)CC)C2` (centres undefined): the Potency entry in the test on C33A, in the test with CAOV3, in the test on CASKI, in the test on Es-2, in the test on HeLa and with JEG-3 was “inactive” each time. The Potency entry with OV90, in the test on PA-1, in the test on Tov-21-G and in the test with Tov112D was “inactive” in each case.
Turning to `O=C1NC(=O)C(c2cn3c4c(cccc24)CCC3)C1c1c[nH]c2ccccc12` (centres undefined), the Potency in the test with C33A was 20 µM (active); with Es-2 it was 10 µM (active); with HeLa it was 3.16 µM (active); in the test on PA-1 it was 3.16 µM (active); with Tov112D, 5.01 µM (active). Besides, the Potency result in the test with CAOV3 and in the test with CASKI was “inactive” in each case.
In the case of `C=C(CCC1=C(C)[C@H]2[C@H](CC3[C@@H]4CC=C5C[C@@H](O)C[C@@H](O)[C@]5(C)C4[C@H](O)C[C@@]32C)O1)CO[C@@H]1O[C@H](CO)[C@@H](O)[C@H](O)[C@H]1O` (some centres undefined), the Potency in the test with C33A was 1.26 µM (active); with CAOV3, 3.55 µM (active); in the test with CASKI it was 3.16 µM (active); in the test on Es-2, 3.16 µM (active); in the test with HeLa, 3.16 µM (active); with Hek293T, 3.16 µM (active). Besides, the Potency was 3.16 µM (active) in the test with PA-1, 2.82 µM (active) in the test on SKOV3, 2.51 µM (active) in the test on Tov-21-G and 1.12 µM (active) in the test with Tov112D.
For `Cc1c[nH]c2nccc(Oc3c(F)cc(Nc4cc(Cl)nc(N)n4)cc3F)c12`, the Potency entry with C33A, with CAOV3, in the test with CASKI and in the test with OV90 was “inactive” each time. The Potency with Es-2 was 12.6 µM (active); with HeLa it was 7.94 µM (active); with Tov112D it was 7.94 µM (active).
As to `CC1(C)CC2C(C1)C(C)(O)C13CC1(COC3=O)C2O` (centres undefined), the Potency result in the test on C33A, in the test with CAOV3, in the test on CASKI, with Es-2, in the test with HeLa and in the test with Hek293T was “inactive” throughout. For the same molecule, the Potency result with OV90, in the test on PA-1, in the test with SKOV3, with Tov-21-G and in the test on Tov112D was “inactive” in each case.
With `O=C1CCC=CC1(O)C(=O)OCc1ccccc1O[C@@H]1O[C@H](CO)[C@@H](O)[C@H](O)[C@H]1O` (some centres undefined), the Potency entry in the test on C33A, in the test with CAOV3, in the test with CASKI, in the test on Es-2, in the test on HeLa and in the test on Hek293T was “inactive” in each case. In addition, the Potency result in the test on OV90, in the test on SKOV3, in the test with Tov-21-G and in the test on Tov112D was “inactive” in each case.
Consider `COc1ncc2cc(C(=O)Nc3cc(C(=O)NCc4cccc(Cl)c4)ccc3Cl)c(=O)[nH]c2n1`, for which the Potency result in the test on C33A, with CAOV3, with CASKI, with Es-2, with Hek293T and in the test with JEG-3 was “inactive” each time. For the same molecule, the Potency entry with OV90, in the test on PA-1 and in the test with SKOV3 was “inactive” in each case.
For `O=C(O)c1ccc(CN2CCC(CN[C@@H]3C[C@H]3c3ccccc3)CC2)cc1`, the Potency entry with C33A, in the test on CAOV3, in the test with CASKI, with Es-2, in the test with HeLa and in the test on Hek293T was “inactive” throughout. In addition, the Potency result in the test on OV90, in the test with PA-1, in the test on Tov-21-G and in the test with Tov112D was “inactive” throughout.
For the molecule `Cc1ccc(S(=O)(=O)n2ccc(-c3c(-c4ccc(Cl)cc4)noc3C)n2)cc1`, the Potency in the test with C33A was 8.91 µM (active). Also, the Potency entry in the test with CAOV3, with CASKI, in the test on Es-2, in the test with HeLa, with Hek293T and with OV90 was “inactive” in each case. Moreover, the Potency entry with PA-1 was “inactive”.
